tim10-1 inh: inhibits growth of tim10-1 mutant yeast; AID 463190; 330,000 compounds, 2.2% hits; inhibition, % at 20 µM; S. cerevisiae tim10-1 ts strain growth, BacTiter-Glo, 24 h;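 active = inhibition of at least 40%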;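 also: mutant grown at 25 °C; 0% = DMSO wells with yeast and 100% = wells holding no yeast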
TIM10 inh: growth inhibitors of TIM10 yeast strain | inhibition, % at 10 µM | S. cerevisiae TIM10 strain growth, BacTiter-Glo luminescence, 24 h | AID 463195 | 330,000 compounds, 1.4% hits;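 active = inhibition of 40% or more at the single tested concentration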;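 also: wild-type TIM10 isogenic control strain grown at permissive 25 °C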
NALP3 yeast inh: inhibitors of NALP3 inflammasome in yeast; Yeast reconstituted NLRP3/ASC/caspase-1, beta-gal luminescence, 24 h; inhibition, % at 10 µM; 330,000 compounds, 0.39% hits; AID 2825;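 active = inhibition of 50% or more; inactive = inhibition below 50%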;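 also: plate controls were induced DMSO wells for no effect and uninduced yeast grown without galactose for full effect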
tim23-1 inh: inhibits growth of tim23-1 mutant yeast. inhibition, % at 20 µM. S. cerevisiae tim23-1 growth, BacTiter-Glo luminescence, 24 h. 330,000 compounds, 1.3% hits. AID 463212;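 active = growth inhibition of the mutant yeast at or above 50%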;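 also: temperature-sensitive mutant grown at 25 °C; plate controls were DMSO-treated mutant yeast for no effect and medium wells lacking yeast for full effect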
SKKanGAS inh: inhibitors of SKKanGAS S. pyogenes growth in kanamycin (SK-promoter or general growth effect). BacTiter-Glo, 6 h. 300,000 compounds, 1.3% hits. inhibition, % at 7.5 µM;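 active = mean replicate score, as percent of positive control median, at least 50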;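 also: strain carries kanamycin resistance gene driven by streptokinase promoter and grows in 40 µg/ml kanamycin; loss of luminescence reflects streptokinase promoter inhibition or plain growth inhibition; 0% = median of DMSO wells and 100% = positive control at its reference dose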
tim10-1 confirm: confirmation of tim10-1 mutant yeast growth inhibitors | inhibition, % at 20 µM | shares compounds with tim10-1 inh | S. cerevisiae tim10-1 ts strain growth, BacTiter-Glo, 24 h | 7,400 compounds, 56% hits;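 active = inhibition of yeast growth at or above a set limit in either of two repeat tests at 20 µM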;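 also: tim10-1 mutant grown at permissive 25 °C to find synthetic lethal compounds; 0% = DMSO yeast wells and 100% = medium wells without yeast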
An asterisk follows results filed as active; nt = no result shown. Only some compounds are listed: those with a hit (about 4.6% of all), similar ones and a draw of the others.

SMILES	tim10-1 inh	TIM10 inh	NALP3 yeast inh	tim23-1 inh	SKKanGAS inh	tim10-1 confirm
CCc1ccc(N2CC(C(=O)Nc3ccc(S(=O)(=O)N4CCOCC4)cc3)CC2=O)cc1 (configuration not stated)	3	1	14	-13	-9	nt
COc1cccc(NC(=O)c2cc3ccccc3o/c2=N\O)c1	-18	14	35	47	8	nt
Cc1ccc(C)c(NC2CCCCC2NS(=O)(=O)c2ccccc2)c1 (configuration not stated)	46*	25	5	37	3	22
C=CCNc1nc2ccccc2nc1NS(=O)(=O)c1ccc(F)cc1	32	-3	7	39	0	nt
CC(C)c1nc(SCC(=O)Nc2ccc(C(=O)O)cc2)c2c3c(sc2n1)CCCC3	-3	16	8	6	19	nt
CCc1cccc(NC(=O)C2CCCN(c3ncnc4c3nc3n4CCCCC3)C2)c1 (configuration not stated)	40*	6	24	13	11	13
O=C(NC(=S)NC1C2CC3CC(C2)CC1C3)C12CC3CC(CC(C3)C1)C2 (configuration not stated)	46*	39	0	35	3	15
Cc1ccccc1Cn1nnc(-c2ccc(F)cc2)n1	8	5	-31	19	22	nt
Cc1ccsc1C1NC(=O)c2c(sc3c2CCCC3)N1 (configuration not stated)	48*	38	-8	48	11	35*
Cc1ccc2cc(C)c3nnc(SCc4ccc(C(=O)O)cc4)n3c2c1C	-1	-23	8	4	5	nt
COc1ccc(Oc2c(-c3ccc(O)cc3O)n[nH]c2C)cc1	20	6	10	3	-9	nt
CC12CC(c3ccccc3O1)N(C(=O)c1ccco1)C(=S)N2c1ccccc1 (configuration not stated)	42*	38	7	46	-3	27
CCn1c(SC(C)C)nnc1-c1cc(-c2ccccc2)sc1N	46*	39	28	39	31	38*
O=C1CC(SCc2nc3ccccc3[nH]2)C(=O)N1c1cccc(Cl)c1 (configuration not stated)	40*	26	4	22	31	35*
O=C1OCCN1C(=O)[C@H]1[C@H](c2ccc(F)cc2)C(c2cccc(Cl)c2)=NN1c1ccccc1	32	11	nt	46	nt	nt
CNC(=S)N/N=C/c1ccc(-c2ccc(Cl)c([N+](=O)[O-])c2)o1	7	3	22	-8	-9	nt
COc1ccc(-c2nc(C)ncc2-c2ccccc2)c(O)c1	41*	5	-3	23	-6	17
S=c1[nH]nc(COc2ccccc2)n1/N=C/C=C/c1ccccc1	16	20	22	7	-12	nt
CCSC(=O)CCCCCCCCCCCO	40*	15	49	26	3	36*
O=C(NC1C2CC3CC(C2)CC1C3)C1CC1 (configuration not stated)	3	6	37	6	2	nt
Cc1ccc(S(=O)(=O)N(C)CC(=O)N2CCN(Cc3ccccc3)CC2)cc1	47*	29	16	18	-12	23
O=C(N/C(=C/c1ccco1)C(=O)N1CCCC1)c1cccs1	15	3	17	5	-1	nt
COc1ccc([C@H]2CC(=O)C=C(c3ccc4c(c3)sc3ccccc34)C2)cc1	4	-4	8	-1	nt	nt
Cc1ccc(S(=O)(=O)/C=C/c2ccccc2)cc1	48*	18	22	48	-3	26
O=c1c2ccccc2nc(SCc2ccc([N+](=O)[O-])cc2)n1-c1ccccc1	40*	26	-4	34	5	34*
SMILES	tim10-1 inh	TIM10 inh	NALP3 yeast inh	tim23-1 inh	SKKanGAS inh	tim10-1 confirm
COc1ccc(-c2oc3ncnc(NCCCN4CCOCC4)c3c2-c2ccc(OC)cc2)cc1	41*	29	-1	48	21	23
O=C(NCC1COCCO1)c1ccc2nc(Cc3cccc(Cl)c3)oc2c1 (configuration not stated)	9	8	13	10	1	nt
O=C(O)c1ccc(-c2nc(-c3ccccc3)cs2)cc1	27	11	24	9	7	nt
CCOC(=O)C(=O)C1=C(N2CCOCC2)/C(=C\c2cccc([N+](=O)[O-])c2)CC1	41*	22	-1	47	1	25
COc1ccc(C(c2c(C)[nH]n(C(N)=S)c2=O)C(C#N)C#N)cc1 (configuration not stated)	44*	18	18	47	nt	24
CNC(=O)c1c(NC(=O)c2ccco2)sc2c1CCC2	41*	18	27	45	-1	17

Source: PubChem (several laboratories)
